# Publication PMC8384837, “Expanding the binding specificity for RNA recognition by a PUF domain”
# What was measured:
# Experiment in all cases: yeast three-hybrid, YBZ-1, SC-Leu-His + 0.5 mM 3-AT, 4 days
# Conditions in all cases: tags: N-Gal4 AD-HA kept; label: inside an RPR1-promoter hybrid RNA with tandem MS2 sites; ssRNA
# PUM1 PUF domain R4-ACS = PUM1 PUF domain R4-ACS (Homo sapiens, UniProt Q14671 828-1176, N971A;H972C;Q975S)
# Outline: (§1)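 The interaction score is the log change in how often each variant appears, from input to selection. Frequencies came from PCR-amplified, Illumina-sequenced repeat regions of Pumilio-1 PUF domain libraries grown in strain YBZ-1 (LexA–MS2 coat fusion, HIS3 reporter) alongside matching RNA elements. Input plates were SC-Leu and selection plates were SC-Leu-His + 0.5 mM 3-AT, each for four days, and the log2 calculation used a pseudocount of 1 where a variant was absent.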
# PUM1 PUF domain R4-GFP = PUM1 PUF domain R4-GFP (Homo sapiens, UniProt Q14671 828-1176, N971G;H972F;Q975P)
# Chain of PUM1 PUF domain R4-GFP (Q14671 828-1176 N971G/H972F/Q975P): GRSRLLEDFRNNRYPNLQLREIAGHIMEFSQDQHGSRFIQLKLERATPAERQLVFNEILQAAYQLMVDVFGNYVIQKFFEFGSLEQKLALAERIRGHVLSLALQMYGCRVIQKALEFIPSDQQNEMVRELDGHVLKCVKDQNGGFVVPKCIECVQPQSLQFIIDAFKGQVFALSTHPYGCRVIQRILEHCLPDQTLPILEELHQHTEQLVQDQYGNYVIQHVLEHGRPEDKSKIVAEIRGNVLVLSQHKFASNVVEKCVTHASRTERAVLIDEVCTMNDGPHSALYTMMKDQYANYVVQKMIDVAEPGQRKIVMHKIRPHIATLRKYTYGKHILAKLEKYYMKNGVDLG
# Outline: as §1
# PUM1 PUF domain R3-TRS = PUM1 PUF domain R3-TRS (Homo sapiens, UniProt Q14671 828-1176, C935T;Q939S)
# Chain of PUM1 PUF domain R3-TRS (Q14671 828-1176 C935T/Q939S): as the sequence (Q14671 828-1176 N971G/H972F/Q975P) above, with C108T, Q112S, G144N, F145H, P148Q counted along it
# Outline: as §1
# PUM1 PUF domain R3-PHQ = PUM1 PUF domain R3-PHQ (Homo sapiens, UniProt Q14671 828-1176, C935P;R936H)
# Chain of PUM1 PUF domain R3-PHQ (Q14671 828-1176 C935P/R936H): as the sequence (Q14671 828-1176 N971G/H972F/Q975P) above, with C108P, R109H, G144N, F145H, P148Q counted along it
# Outline: as §1
# PUM1 PUF domain R8-PWW = PUM1 PUF domain R8-PWW (Homo sapiens, UniProt Q14671 828-1176, N1122P;Y1123W;Q1126W)
# Chain of PUM1 PUF domain R8-PWW (Q14671 828-1176 N1122P/Y1123W/Q1126W): as the sequence (Q14671 828-1176 N971G/H972F/Q975P) above, with G144N, F145H, P148Q, N295P, Y296W, Q299W counted along it
# Outline: as §1
# PUM1 PUF domain R3-LYL = PUM1 PUF domain R3-LYL (Homo sapiens, UniProt Q14671 828-1176, C935L;R936Y;Q939L)
# Chain of PUM1 PUF domain R3-LYL (Q14671 828-1176 C935L/R936Y/Q939L): as the sequence (Q14671 828-1176 N971G/H972F/Q975P) above, with C108L, R109Y, Q112L, G144N, F145H, P148Q counted along it
# Outline: as §1
# PUM1 PUF domain R7-RPV = PUM1 PUF domain R7-RPV (Homo sapiens, UniProt Q14671 828-1176, S1079R;N1080P;E1083V)
# Chain of PUM1 PUF domain R7-RPV (Q14671 828-1176 S1079R/N1080P/E1083V): as the sequence (Q14671 828-1176 N971G/H972F/Q975P) above, with G144N, F145H, P148Q, S252R, N253P, E256V counted along it
# Outline: as §1
# PUM1 PUF domain R4-ERQ = PUM1 PUF domain R4-ERQ (Homo sapiens, UniProt Q14671 828-1176, N971E;H972R)
# Chain of PUM1 PUF domain R4-ERQ (Q14671 828-1176 N971E/H972R): as the sequence (Q14671 828-1176 N971G/H972F/Q975P) above, with G144E, F145R, P148Q counted along it
# Outline: as §1
# PUM1 PUF domain R3-MWP = PUM1 PUF domain R3-MWP (Homo sapiens, UniProt Q14671 828-1176, C935M;R936W;Q939P)
# Chain of PUM1 PUF domain R3-MWP (Q14671 828-1176 C935M/R936W/Q939P): as the sequence (Q14671 828-1176 N971G/H972F/Q975P) above, with C108M, R109W, Q112P, G144N, F145H, P148Q counted along it
# Outline: as §1
# PUM1 PUF domain R3-RSQ = PUM1 PUF domain R3-RSQ (Homo sapiens, UniProt Q14671 828-1176, C935R;R936S)
# Chain of PUM1 PUF domain R3-RSQ (Q14671 828-1176 C935R/R936S): as the sequence (Q14671 828-1176 N971G/H972F/Q975P) above, with C108R, R109S, G144N, F145H, P148Q counted along it
# Outline: as §1
# Chain of PUM1 PUF domain R4-ACS (Q14671 828-1176 N971A/H972C/Q975S): as the sequence (Q14671 828-1176 N971G/H972F/Q975P) above, with G144A, F145C, P148S counted along it
sequence,measurement,setting,value
GGCUAGAACUAGUGGAUCCCCCGGCGCCCGGCGGCUCGAGCCCGGGUAAGUGUAAAUAGUCUGCAUGCCGCCGGGCGCCAUGCCUGCAGGUCGACUCUAGAAAACAUG,binding signal,PUM1 PUF domain R4-ACS,2.98 log2 enrichment (interaction score)
same,binding signal,PUM1 PUF domain R4-GFP,4.75 log2 enrichment (interaction score)
same,binding signal,PUM1 PUF domain R3-TRS,4.62 log2 enrichment (interaction score)
same,binding signal,PUM1 PUF domain R3-PHQ,4.19 log2 enrichment (interaction score)
same,binding signal,PUM1 PUF domain R8-PWW,3.57 log2 enrichment (interaction score)
same,binding signal,PUM1 PUF domain R3-LYL,4.43 log2 enrichment (interaction score)
GGCUAGAACUAGUGGAUCCCCCGGCGCCCGGCGGCUCGAGCCCGGGUAAGUUUAAAUAGUCUGCAUGCCGCCGGGCGCCAUGCCUGCAGGUCGACUCUAGAAAACAUG,binding signal,PUM1 PUF domain R7-RPV,3.09 log2 enrichment (interaction score)
GGCUAGAACUAGUGGAUCCCCCGGCGCCCGGCGGCUCGAGCCCGGGUAAGUGUACAUAGUCUGCAUGCCGCCGGGCGCCAUGCCUGCAGGUCGACUCUAGAAAACAUG,binding signal,PUM1 PUF domain R4-ACS,1.22 log2 enrichment (interaction score)
same,binding signal,PUM1 PUF domain R4-ERQ,2.62 log2 enrichment (interaction score)
same,binding signal,PUM1 PUF domain R4-GFP,5.41 log2 enrichment (interaction score)
GGCUAGAACUAGUGGAUCCCCCGGCGCCCGGCGGCUCGAGCCCGGGUAAGUCUAAAUAGUCUGCAUGCCGCCGGGCGCCAUGCCUGCAGGUCGACUCUAGAAAACAUG,binding signal,PUM1 PUF domain R7-RPV,1.08 log2 enrichment (interaction score)
GGCUAGAACUAGUGGAUCCCCCGGCGCCCGGCGGCUCGAGCCCGGGUAAGUGUAAGUAGUCUGCAUGCCGCCGGGCGCCAUGCCUGCAGGUCGACUCUAGAAAACAUG,binding signal,PUM1 PUF domain R3-TRS,1.93 log2 enrichment (interaction score)
same,binding signal,PUM1 PUF domain R3-MWP,5.07 log2 enrichment (interaction score)
same,binding signal,PUM1 PUF domain R3-LYL,4.81 log2 enrichment (interaction score)
GGCUAGAACUAGUGGAUCCCCCGGCGCCCGGCGGCUCGAGCCCGGGUAAGUGUAUAUAGUCUGCAUGCCGCCGGGCGCCAUGCCUGCAGGUCGACUCUAGAAAACAUG,binding signal,PUM1 PUF domain R4-ACS,1.22 log2 enrichment (interaction score)
same,binding signal,PUM1 PUF domain R4-GFP,5.97 log2 enrichment (interaction score)
GGCUAGAACUAGUGGAUCCCCCGGCGCCCGGCGGCUCGAGCCCGGGUAAGUGUAAUUAGUCUGCAUGCCGCCGGGCGCCAUGCCUGCAGGUCGACUCUAGAAAACAUG,binding signal,PUM1 PUF domain R3-RSQ,4.22 log2 enrichment (interaction score)
same,binding signal,PUM1 PUF domain R3-TRS,1.31 log2 enrichment (interaction score)
same,binding signal,PUM1 PUF domain R3-MWP,3.31 log2 enrichment (interaction score)
same,binding signal,PUM1 PUF domain R3-LYL,3.45 log2 enrichment (interaction score)
